Assay results reported in PubChem BioAssay (Tox21).
Values joined by “and” are separate entries in the source; they are usually repeats but may differ in a detail not shown here. Equal values may be shown once. Inconclusive results are not listed. Where a call stands in place of a potency, no number is given. The source holds several records for some structures; these can differ, active in one and inactive in another. Active and inactive are the calls of the source. Unless noted, the call rests on the fitted dose curve.

Key:
[1] = Nuclear factor erythroid 2-related factor 2/antioxidant responsive element (Nrf2/ARE) small molecule agonists: qHTS cell viability counter screen in human keratinocytes (AID 1919968; active means well fitted curve in the direction sought with a large enough effect in the repeat runs; an effect the other way counts as inactive or inconclusive; further: nearly all actives have a fitted effect of over 55% in size; further: potency means the concentration at half of the fitted maximal effect)
Outline: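 Cells of the KeratinoSens line were plated at 1,500 per well and left for 5 h before compound transfer from DMSO stocks. After a 23 h incubation (37 C, 5% CO2), CellTiter-Fluor was added. Signal was taken as fluorescence intensity 1 h later.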

[2] = Nuclear factor erythroid 2-related factor 2/antioxidant responsive element (Nrf2/ARE) small molecule agonists: luciferase reporter gene qHTS assay in human keratinocytes (AID 1919969); further: nearly all actives have a fitted effect of over 35% in size; further: potency means the concentration at half of the fitted maximal effect
[3] = target: Gonadotropin-releasing hormone receptor (Homo sapiens) (UniProt P30968); assay: Human gonadotropin-releasing hormone receptor (GnRHR) small molecule agonists, calcium flux assay in GnRHR-HEK293 cells (AID 1920063); further: nearly all actives have a fitted effect of over 35% in size
Outline: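 Compounds dissolved in DMSO are pin-transferred onto dye-loaded GnRHR-HEK293 cells, which were seeded 18 h before at 37 C/5% CO2. Calcium signal is read as fluorescence intensity at 1 s intervals for 3 min.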

[4] = target: KiSS-1 receptor (Homo sapiens) (UniProt Q969F8); assay: Human kisspeptin (KISS1R) small molecule agonists, calcium flux assay in KISS1R-HEK293 cells (AID 1920064; active means well fitted curve in the direction sought with a large enough effect in the repeat runs; an effect the other way counts as inactive or inconclusive)
Outline: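 Cell line: HEK293, stable human KISS1R. Dye loading 1 h at 37 C after 18 h culture. Read: kinetic fluorescence, 480/540 nm, 3 min at 1 s intervals.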

[5] = G protein-coupled receptor (GPCR) small molecule agonists, calcium flux assay: HEK293 wild type cell line counter screen (AID 1920065)
Outline: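 Tox21 10K compounds, 15 concentrations each in triplicate, pin-transferred in DMSO onto dye-loaded cells; kinetic read at 480/540 nm for 3 min, 1 s intervals.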

[6] = p53 small molecule agonists, cell-based qHTS assay with human liver microsomes: qHTS cell viability counter screen (AID 1963579); further: nearly all actives have a fitted effect of over 45% in size
Outline: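 In this multiplexed counter screen, the reporter plates were subsequently treated with CellTiter-Glo so that cell viability, reflected by luminescence, could be recorded for p53RE-bla cells dosed 16 h with compounds under microsomal activation (HLM and NADPH).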

[7] = p53 small molecule agonists, cell-based qHTS assay with rat liver microsomes: qHTS cell viability counter screen (AID 1963580); further: nearly all actives have a fitted effect of over 45% in size
Outline: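 After the beta-lactamase ratio was read, CellTiter-Glo was added to the same wells and luminescence measured at 30 min; cells had been treated 16 h at 37 C with compounds, rat liver microsomes and NADPH (0.5 mg/mL final each).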

[8] = p53 small molecule agonists, cell-based qHTS assay: qHTS cell viability counter screen (AID 1963581); further: nearly all actives have a fitted effect of over 45% in size
Outline: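 ATP content measured by luminescence in HCT-116 p53RE-bla cells treated 16 h at 37 C, same wells as the reporter screen.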

[9] = target: 5-hydroxytryptamine receptor 2A (Homo sapiens) (UniProt P28223); assay: 5-hydroxytryptamine receptor 2A (HTR2A) small molecule antagonists, cell-based qHTS assay (AID 1963586); further: nearly all actives have a fitted effect of over 45% in size
Outline: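 CHO cells stably expressing human HTR2A were plated for 18 h at 37 C, then loaded with calcium dye for 1 h. Compounds were preincubated 5 min at room temperature before DOI (4 nM solution) was added. Kinetic fluorescence was read for 3 min.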

[10] = target: 5-hydroxytryptamine receptor 2A (Homo sapiens) (UniProt P28223); assay: 5-hydroxytryptamine receptor 2A (HTR2A) small molecule agonists, cell-based qHTS assay (AID 1963587); further: nearly all actives have a fitted effect of over 30% in size
Outline: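 CHO cells stably expressing human HTR2A, plated 18 h, loaded with calcium dye 1 h at 37 C. Agonist mode: compounds added and intracellular calcium fluorescence recorded kinetically for 2 min at 1 sec intervals.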

[11] = target: Muscarinic acetylcholine receptor M1 (Homo sapiens) (UniProt P11229); assay: Cholinergic receptor muscarinic 1 (CHRM1) small molecule antagonists, cell-based qHTS assay (AID 1963588); further: nearly all actives have a fitted effect of over 40% in size
Outline: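 Compounds were tested at 15 concentrations in three independent runs. Dye-loaded CHRM1-CHO cells were exposed 5 min at room temperature before stimulation by acetylcholine added at 50nM. Intracellular calcium was read kinetically on FDSS for 3 min.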

[12] = target: Muscarinic acetylcholine receptor M1 (Homo sapiens) (UniProt P11229); assay: Cholinergic receptor muscarinic 1 (CHRM1) small molecule agonists, cell-based qHTS assay (AID 1963589); further: nearly all actives have a fitted effect of over 35% in size
Outline: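 Homogeneous fluorescence calcium flux, agonist mode. Human M1-expressing CHO cells; compound dosed at 15 concentrations, three independent runs; signal sampled every 1 sec.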

[13] = cAMP Responsive Elements (CRE) small molecule agonists, cell-based qHTS assay (AID 1963590)
Outline: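 HEK 293T cells stably bearing CRE-bla were plated at 2,000 cells per well and rested 18 h. Compounds, positive controls or DMSO were added for 3 h at 37 C. LiveBLAzer B/G substrate was then loaded for 2 h at room temperature.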

[14] = cAMP Responsive Elements (CRE) small molecule antagonists, cell-based qHTS assay (AID 1963591; active means well fitted inhibition curve with a large enough effect in the signal ratio in the repeat runs, not every such curve was filed as active; the % refers to the signal ratio)
Outline: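 First, CRE-bla HEK293T cells settled 18 h at 37 C. Next, compound and 0.25 uM final NKH477 were applied for 3 h. Last, LiveBLAzer B/G substrate was loaded for 2 h at room temperature.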

[15] = target: Beta-2 adrenergic receptor (Homo sapiens) (UniProt P07550); assay: Adrenergic beta2 receptor (ADRB2) small molecule antagonists, cell-based qHTS assay (AID 1963592); further: nearly all actives have a fitted effect of over 50% in size; further: potency means the concentration at half of the fitted maximal effect
Outline: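 Assay format: CHO-ADRB2 cells, 18-20hr seeding at 37C/5% CO2, then compound plus 1nM isoproterenol agonist mix for 0.5hr RT. Homogeneous time-resolved fluorescence cAMP detection after 1hr, expressed as 665/615 nm ratio.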

[16] = target: Beta-2 adrenergic receptor (Homo sapiens) (UniProt P07550); assay: Adrenergic beta2 receptor (ADRB2) small molecule agonists, cell-based qHTS assay (AID 1963593);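 further: CHO cells stably overexpressing human ADRB2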
Outline: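 CHO cells stably over-expressing ADRB2 were plated overnight at 37C, then dosed with compounds plus a stimulation mix containing 100uM IBMX and 25uM Ro-20-1724 for 0.5hr at room temperature. cAMP was measured by HTRF competition, 1hr.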

[17] = target: D(2) dopamine receptor (Homo sapiens) (UniProt P14416); assay: Dopamine D2 receptor (DRD2) small molecule agonists, cell-based qHTS assay (AID 1963594); further: nearly all actives have a fitted effect of over 35% in size
Outline: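 HEK293 cells stably expressing human DRD2, pre-treated with PDE inhibitor Ro20-1724 (0.1 mM final) and compound 10 min at room temperature, then stimulated with NKH477 (200nM […]) for 30 min. cAMP read by HTRF (665/620 nm).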

[18] = target: D(2) dopamine receptor (Homo sapiens) (UniProt P14416); assay: Dopamine D2 receptor (DRD2) small molecule antagonists, cell-based qHTS assay (AID 1963595; active means well fitted inhibition curve with a large enough effect in the signal ratio in the repeat runs, with a control signal flat; the % refers to the signal ratio)
Outline: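 In this cell-based antagonist screen, compounds act for 10 min at room temperature before a 30 min challenge with 12 nM quinpirole and 200 nM NKH477. cAMP is quantified by HTRF competition in DRD2-HEK293 cells containing 0.1 mM Ro20-1724.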

[19] = p53 small molecule agonists, cell-based qHTS assay with rat liver microsomes (AID 1963578)
Outline: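 With rat liver microsomes and NADPH present (0.5 mg/mL final each), p53RE-bla cells are treated with compound for 16 h at 37 C. LiveBLAzer detection mixture is then applied for 2 h at room temperature in the dark.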

[20] = p53 small molecule agonists, cell-based qHTS assay (AID 1963582; active means well fitted activation curve with a large enough effect in the signal ratio in the repeat runs, not every such curve was filed as active; the % refers to the signal ratio)
Outline: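 16 h compound exposure (37 C) of p53 response element–bla cells, preceded by 5 h recovery at 37 C/5% CO2; read-out via LiveBLAzer B/G FRET substrate, 2 h RT, fluorescence intensity.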

Sequence of KiSS-1 receptor (Homo sapiens) (Q969F8 whole entry, looked up): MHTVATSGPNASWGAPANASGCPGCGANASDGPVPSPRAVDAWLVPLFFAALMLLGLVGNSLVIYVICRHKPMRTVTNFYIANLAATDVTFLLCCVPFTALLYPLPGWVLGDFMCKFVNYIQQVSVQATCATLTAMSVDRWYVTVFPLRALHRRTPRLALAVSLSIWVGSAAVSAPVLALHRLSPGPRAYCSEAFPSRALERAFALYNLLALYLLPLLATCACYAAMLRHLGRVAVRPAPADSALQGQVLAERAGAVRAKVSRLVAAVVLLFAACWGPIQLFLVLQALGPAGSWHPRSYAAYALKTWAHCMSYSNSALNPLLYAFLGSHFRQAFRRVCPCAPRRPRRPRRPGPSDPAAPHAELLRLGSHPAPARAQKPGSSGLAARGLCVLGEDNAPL
Sequence of Beta-2 adrenergic receptor (Homo sapiens) (P07550 whole entry, looked up): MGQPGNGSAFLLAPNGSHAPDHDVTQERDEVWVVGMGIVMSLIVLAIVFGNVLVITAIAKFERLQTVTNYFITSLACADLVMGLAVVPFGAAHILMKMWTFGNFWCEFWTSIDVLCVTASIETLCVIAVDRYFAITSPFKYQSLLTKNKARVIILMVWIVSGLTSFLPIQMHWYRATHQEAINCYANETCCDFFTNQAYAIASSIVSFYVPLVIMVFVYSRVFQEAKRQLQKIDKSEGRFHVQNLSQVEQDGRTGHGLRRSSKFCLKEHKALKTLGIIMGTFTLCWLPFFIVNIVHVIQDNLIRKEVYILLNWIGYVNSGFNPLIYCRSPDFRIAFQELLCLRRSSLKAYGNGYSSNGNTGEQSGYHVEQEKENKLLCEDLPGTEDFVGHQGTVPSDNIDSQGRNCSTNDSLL
Sequence of D(2) dopamine receptor (Homo sapiens) (P14416 whole entry, looked up): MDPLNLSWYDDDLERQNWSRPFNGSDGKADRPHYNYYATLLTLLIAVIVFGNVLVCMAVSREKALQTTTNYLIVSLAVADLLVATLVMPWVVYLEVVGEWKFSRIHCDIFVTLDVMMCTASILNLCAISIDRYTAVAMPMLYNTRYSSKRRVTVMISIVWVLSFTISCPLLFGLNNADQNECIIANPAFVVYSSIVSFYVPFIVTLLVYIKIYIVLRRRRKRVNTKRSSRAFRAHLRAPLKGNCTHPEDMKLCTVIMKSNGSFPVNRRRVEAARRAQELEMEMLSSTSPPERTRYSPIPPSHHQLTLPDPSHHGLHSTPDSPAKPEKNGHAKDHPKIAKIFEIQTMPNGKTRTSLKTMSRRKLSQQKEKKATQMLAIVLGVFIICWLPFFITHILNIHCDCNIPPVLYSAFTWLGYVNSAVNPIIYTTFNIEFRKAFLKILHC
Sequence of Gonadotropin-releasing hormone receptor (Homo sapiens) (P30968 whole entry, looked up): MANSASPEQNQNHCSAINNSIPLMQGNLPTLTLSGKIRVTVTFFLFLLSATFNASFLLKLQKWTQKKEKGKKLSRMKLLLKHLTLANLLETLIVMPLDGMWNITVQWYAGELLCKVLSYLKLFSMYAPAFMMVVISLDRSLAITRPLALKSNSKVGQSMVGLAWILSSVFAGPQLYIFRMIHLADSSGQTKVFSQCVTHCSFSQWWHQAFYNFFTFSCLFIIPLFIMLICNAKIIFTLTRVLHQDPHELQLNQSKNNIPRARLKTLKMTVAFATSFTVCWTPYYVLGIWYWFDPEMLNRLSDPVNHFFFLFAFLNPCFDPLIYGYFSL
Sequence of 5-hydroxytryptamine receptor 2A (Homo sapiens) (P28223 whole entry, looked up): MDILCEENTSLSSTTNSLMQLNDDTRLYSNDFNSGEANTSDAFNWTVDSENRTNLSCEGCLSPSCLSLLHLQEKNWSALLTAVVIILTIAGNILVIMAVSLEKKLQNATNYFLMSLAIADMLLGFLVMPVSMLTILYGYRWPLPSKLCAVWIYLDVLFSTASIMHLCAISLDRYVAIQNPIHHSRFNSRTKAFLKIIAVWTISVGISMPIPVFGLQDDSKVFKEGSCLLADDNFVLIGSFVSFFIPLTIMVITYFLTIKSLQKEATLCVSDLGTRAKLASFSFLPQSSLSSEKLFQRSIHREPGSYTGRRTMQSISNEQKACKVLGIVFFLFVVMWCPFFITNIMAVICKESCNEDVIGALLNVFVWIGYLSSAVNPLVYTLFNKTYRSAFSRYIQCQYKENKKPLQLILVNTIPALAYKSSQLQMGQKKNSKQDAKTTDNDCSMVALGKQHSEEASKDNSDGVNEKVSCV
Sequence of Muscarinic acetylcholine receptor M1 (Homo sapiens) (P11229 whole entry, looked up): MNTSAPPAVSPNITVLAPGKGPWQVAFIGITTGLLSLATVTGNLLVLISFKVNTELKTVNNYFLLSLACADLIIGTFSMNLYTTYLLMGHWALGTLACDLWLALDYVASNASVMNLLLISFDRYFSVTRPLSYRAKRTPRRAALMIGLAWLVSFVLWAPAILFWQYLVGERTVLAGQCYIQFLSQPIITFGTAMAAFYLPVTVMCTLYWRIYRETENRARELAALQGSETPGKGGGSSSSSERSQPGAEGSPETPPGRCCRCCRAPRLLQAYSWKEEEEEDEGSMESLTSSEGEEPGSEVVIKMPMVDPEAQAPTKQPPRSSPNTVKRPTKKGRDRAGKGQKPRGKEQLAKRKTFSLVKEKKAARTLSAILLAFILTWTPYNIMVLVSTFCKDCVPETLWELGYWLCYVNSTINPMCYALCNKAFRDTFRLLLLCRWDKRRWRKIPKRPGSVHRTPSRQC

C=C(C)C(=O)OCC(C)O (stereo not drawn)
Potency [1]: inactive
Potency [2]: inactive
Potency [3]: inactive
Potency [4]: inactive
Potency [5]: inactive
Potency [6]: inactive
Potency [7]: inactive
Potency [8]: inactive
Potency [9]: inactive
Potency [10]: inactive
Potency [11]: inactive
Potency [12]: inactive
Potency [13]: inactive
Potency [14]: inactive
Potency [15]: inactive
Potency [16]: inactive
Potency [17]: inactive
Potency [18]: inactive

COC(=O)[C@H]1[C@H]2C[C@@H]3c4[nH]c5cc(OC)ccc5c4CCN3C[C@H]2C[C@@H](OC(=O)c2cc(OC)c(OC)c(OC)c2)[C@@H]1OC
Potency [1]: 48.5 µM (active) and inactive
Potency [2]: inactive
Potency [3]: inactive
Potency [4]: inactive
Potency [5]: inactive
Potency [19]: inactive
Potency [6]: inactive
Potency [7]: inactive
Potency [8]: inactive
Potency [20]: inactive
Potency [15]: 54.4 µM (active) and 19.9 µM (active) and inactive
Potency [17]: inactive
Potency [18]: inactive

Nc1ccn([C@H]2CC[C@@H](CO)O2)c(=O)n1
Potency [1]: inactive
Potency [2]: inactive
Potency [3]: inactive
Potency [4]: inactive
Potency [5]: inactive
Potency [6]: inactive
Potency [7]: inactive
Potency [8]: inactive
Potency [20]: inactive
Potency [9]: inactive
Potency [10]: inactive
Potency [11]: inactive
Potency [12]: inactive
Potency [13]: inactive
Potency [14]: inactive
Potency [15]: inactive
Potency [16]: inactive
Potency [17]: inactive
Potency [18]: inactive

COc1c(Cl)c(Cl)c(Cl)c(Cl)c1Cl
Potency [1]: inactive
Potency [2]: inactive
Potency [3]: inactive
Potency [4]: inactive
Potency [5]: inactive
Potency [6]: inactive
Potency [7]: inactive
Potency [8]: inactive
Potency [9]: inactive
Potency [10]: inactive
Potency [11]: inactive
Potency [12]: inactive
Potency [13]: inactive
Potency [14]: inactive
Potency [15]: inactive
Potency [16]: inactive
Potency [17]: inactive

CCCOCC(C)O (stereo not drawn)
Potency [1]: inactive
Potency [2]: inactive
Potency [3]: inactive
Potency [4]: inactive
Potency [5]: inactive
Potency [6]: inactive
Potency [7]: inactive
Potency [8]: inactive
Potency [9]: inactive
Potency [10]: inactive
Potency [11]: inactive
Potency [12]: inactive
Potency [13]: inactive
Potency [14]: inactive
Potency [15]: inactive
Potency [16]: inactive
Potency [17]: inactive
Potency [18]: inactive

CC[N+](CC)(CC(=O)Nc1c(C)cccc1C)Cc1ccccc1
Potency [1]: inactive
Potency [2]: inactive
Potency [3]: inactive
Potency [4]: inactive
Potency [5]: inactive
Potency [6]: inactive
Potency [7]: inactive
Potency [8]: inactive
Potency [9]: inactive
Potency [10]: inactive
Potency [11]: inactive
Potency [12]: inactive
Potency [13]: inactive
Potency [14]: inactive
Potency [15]: inactive
Potency [16]: inactive
Potency [17]: inactive
Potency [18]: inactive

CC1(C)[C@@H]2CC[C@@]1(C)C(=O)C2
Potency [1]: inactive
Potency [2]: inactive
Potency [3]: inactive
Potency [4]: inactive
Potency [5]: inactive
Potency [19]: inactive
Potency [6]: inactive
Potency [7]: inactive
Potency [8]: inactive
Potency [20]: inactive
Potency [13]: inactive
Potency [14]: inactive
Potency [15]: inactive
Potency [16]: inactive
Potency [17]: inactive

CCCCC(CC)C(=O)O (stereo not drawn)
Potency [1]: inactive
Potency [2]: inactive
Potency [3]: inactive
Potency [4]: inactive
Potency [5]: inactive
Potency [6]: inactive
Potency [7]: inactive
Potency [8]: inactive
Potency [9]: inactive
Potency [10]: inactive
Potency [11]: inactive
Potency [12]: inactive
Potency [13]: inactive
Potency [14]: inactive
Potency [15]: inactive
Potency [16]: inactive
Potency [17]: inactive
Potency [18]: inactive

COc1ccc(Cl)cc1C(=O)NCCc1ccc(S(=O)(=O)NC(=O)NC2CCCCC2)cc1
Potency [1]: inactive
Potency [2]: inactive
Potency [3]: inactive
Potency [4]: inactive
Potency [5]: inactive
Potency [19]: inactive
Potency [6]: inactive
Potency [8]: inactive
Potency [20]: inactive
Potency [17]: inactive
Potency [18]: inactive

CCCCCCCCOc1ccc(C(=O)c2ccccc2)c(O)c1
Potency [1]: inactive
Potency [2]: inactive
Potency [3]: inactive
Potency [4]: inactive
Potency [5]: inactive
Potency [6]: inactive
Potency [7]: inactive
Potency [8]: inactive
Potency [20]: inactive
Potency [9]: inactive
Potency [10]: inactive
Potency [11]: inactive
Potency [12]: inactive
Potency [13]: inactive
Potency [14]: inactive
Potency [15]: inactive
Potency [16]: inactive
Potency [17]: inactive
Potency [18]: inactive

O=C(O)[C@H](O)[C@@H](O)[C@H](O)[C@H](O)CO
Potency [1]: inactive
Potency [2]: inactive
Potency [3]: inactive
Potency [4]: inactive
Potency [5]: inactive
Potency [6]: inactive
Potency [7]: inactive
Potency [8]: inactive
Potency [9]: inactive
Potency [10]: inactive
Potency [11]: inactive
Potency [12]: inactive
Potency [13]: inactive
Potency [14]: inactive
Potency [15]: inactive
Potency [17]: inactive
Potency [18]: inactive

Nc1ccc(S(=O)(=O)c2ccc(N)cc2)cc1
Potency [1]: inactive
Potency [2]: inactive and 27.3 µM (active)
Potency [3]: inactive
Potency [4]: inactive
Potency [5]: inactive
Potency [19]: inactive
Potency [6]: inactive
Potency [8]: inactive
Potency [20]: inactive
Potency [9]: inactive
Potency [10]: inactive
Potency [11]: inactive
Potency [12]: inactive
Potency [14]: inactive
Potency [15]: inactive
Potency [17]: inactive
Potency [18]: inactive

CCO[Si](CCCN)(OCC)OCC
Potency [1]: inactive
Potency [2]: inactive
Potency [3]: inactive
Potency [4]: inactive
Potency [5]: inactive
Potency [19]: inactive
Potency [6]: inactive
Potency [7]: inactive
Potency [20]: inactive
Potency [9]: inactive
Potency [10]: inactive
Potency [11]: inactive
Potency [12]: inactive
Potency [13]: inactive
Potency [14]: inactive
Potency [15]: inactive
Potency [16]: inactive
Potency [17]: inactive
Potency [18]: inactive

CCCCN(CCCC)CCCC
Potency [1]: inactive
Potency [2]: inactive
Potency [3]: inactive
Potency [4]: inactive
Potency [5]: inactive
Potency [19]: inactive
Potency [6]: inactive
Potency [7]: inactive
Potency [20]: inactive
Potency [9]: inactive
Potency [10]: inactive
Potency [11]: inactive
Potency [12]: inactive
Potency [13]: inactive
Potency [14]: inactive
Potency [15]: inactive
Potency [16]: inactive
Potency [17]: inactive
Potency [18]: inactive
